# The list is not random: actives were taken first. Their share in the collection is about 2.4%.
# D2 PAM-1: positive allosteric modulators of human D2 dopamine receptor; DiscoveRx D2 beta-arrestin cells, luminescence, 90 min; 100% = 57 uM dopamine signal; potentiation, % (concentration not given with the values); hit rate 0.23% among 360,000; in the data active = potentiation above about 50%; inconclusive = mostly about 30% to 49%
# Target sequence (P14416 whole entry, looked up): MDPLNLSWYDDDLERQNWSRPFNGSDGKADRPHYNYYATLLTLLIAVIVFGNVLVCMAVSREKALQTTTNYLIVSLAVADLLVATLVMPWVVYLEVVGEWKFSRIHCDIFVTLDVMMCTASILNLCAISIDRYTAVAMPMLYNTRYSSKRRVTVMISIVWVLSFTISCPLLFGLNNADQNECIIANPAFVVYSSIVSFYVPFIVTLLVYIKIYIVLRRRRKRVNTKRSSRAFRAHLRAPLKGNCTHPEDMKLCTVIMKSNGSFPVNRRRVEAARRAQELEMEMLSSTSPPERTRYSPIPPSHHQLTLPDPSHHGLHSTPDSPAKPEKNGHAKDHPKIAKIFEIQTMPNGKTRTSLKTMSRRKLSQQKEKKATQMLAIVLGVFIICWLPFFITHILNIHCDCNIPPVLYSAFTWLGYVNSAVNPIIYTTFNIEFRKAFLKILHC
#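 D2 cells co-treated with compound plus 50 nM dopamine (EC20) for 90 min at 37 deg C to detect potentiation. Beta-arrestin recruitment was read as enzyme-fragment luminescence after 1 h at ambient temperature. Full response was set by 57 uM dopamine.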
# D2 PAM-2: positively modulates the human D2 dopamine receptor allosterically. HEK293 T-REx D2, calcium flux, EC20 dopamine potentiation. potentiation, % at 10 µM. hit rate 0.34% among 340,000. AID 485347;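 active = potentiation over 3 SD above the plate norm, cut at about 30% in these data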
#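 Cells plated with tetracycline inducer and held overnight at 30 C; calcium dye loaded 30–90 min at room temperature; baseline taken, compound added and read 180 s; EC20 dopamine then added and read 180 s.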
# D2 ag-1: human D2 receptor agonism in beta-arrestin assay. DiscoveRx PathHunter D2 beta-arrestin, luminescence, 90 min; 100% = 57 uM dopamine signal. activation, % (test concentration not listed). hit rate 0.084% among 360,000. AID 624465; in the data active = activation above about 40%; inconclusive = between about 15% and that limit
#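 Agonist mode: compounds alone added to overnight-plated D2 PathHunter cells for 90 min at 37 C, with 57 uM final dopamine (EC100) defining full response. Beta-arrestin recruitment detected by chemiluminescent reagent, read after 1 h at ambient temperature.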
# D2 ag-2: agonists of human D2 dopamine receptor; P14416; HEK293 T-REx D2 cells, calcium flux agonist mode; activation, % at 2 µM; hit rate 0.53% among 340,000; AID 485358;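 active = activation over 3 SD above normal in the single-dose calcium agonist read, cut at about 30% in these data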
#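 In this primary screen, compounds producing a positive calcium signal within 180 s of addition to tetracycline-induced, force-coupled HEK293 Trex D2 cells are flagged; cells are dye-loaded with a no-wash calcium kit beforehand.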
# D2 antag: D2 dopamine receptor (human) antagonism; P14416; HEK293 TREx D2 cells, calcium flux, dopamine EC80; inhibition, % at 10 µM; hit rate 2% among 340,000; in the data active = inhibition above about 30%; inactive = below that, where a call was filed
#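 Read-out: kinetic calcium fluorescence (1 cycle/s) in inducible HEK293 T-REx D2 cells after an EC80 dopamine addition that followed 180 s compound preincubation. Loss of the dopamine response indicates antagonism.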
# A number is an active result; 0 = inactive; ? = inconclusive; - = not tested or not shown.
SMILES,D2 PAM-1,D2 PAM-2,D2 ag-1,D2 ag-2,D2 antag
Fc1ccc(Nc2nc(SCc3ccccc3F)nc3ccccc23)cc1,-,0,-,0,-
O=C(NCc1ccccc1Cl)NCc1noc2ccccc12,-,0,-,0,-
CCCCc1nn2c(=O)cc(COC(=O)CNC(=O)c3ccccc3C)nc2s1,-,0,-,0,-
O=C(C[n+]1cccc(CNC(=O)c2ccc(OC(F)F)cc2)c1)Nc1cccc(C(F)(F)F)c1,0,0,0,0,44.8
Cc1oc(-c2cccs2)nc1CN1CC[C@@](O)(c2ccccc2)[C@H]2CCCC[C@@H]21,0,0,0,0,0
CCOc1ccccc1C(O)C1=CC(=O)c2ccccc2C1=O (stereo not given),58,-,0,-,-
CCn1cc([N+](=O)[O-])c(C(=O)Nc2ccn(Cc3ccccc3F)n2)n1,0,0,0,0,0
CCN(CC)CCOc1nnc(-c2ccc(OC)cc2)c2ccccc12,0,0,0,0,0
CCc1nnc(NC(=O)CSc2nnc(Cc3ccccc3)o2)s1,0,0,0,0,0
O=C(CCNC(=O)C1CCN(S(=O)(=O)c2ccc(F)cc2)CC1)NCc1ccc(F)cc1,0,0,0,0,33
CCCCCOC(=O)Cn1c(=O)c2c(nc(N3CCOCC3)n2C)n(C)c1=O,0,0,0,0,0
N#Cc1c(NC(=O)CSc2nc(-c3ccco3)cc(C(F)(F)F)n2)sc2c1CCCC2,0,44.4,0,0,0
C=CCNc1nc(C(=O)OCC(=O)Nc2c(Cl)cccc2C(F)(F)F)cs1,0,0,0,0,36
COc1ccc(CCNC(=O)[C@H](C)NC(=O)N2CCn3c2nc2ccccc23)cc1OC,0,0,0,0,37
O=C(Nc1ccc2c(c1)OCO2)c1cc(-c2ccccc2Cl)on1,0,0,0,0,37
O=[N+]([O-])c1cccc(CN2CCN(c3cccc4[nH]ccc34)CC2)c1,0,0,0,0,42
COC(=O)c1ccc(OC)c(Cn2c(=O)n(-c3cccc(Cl)c3)c(=O)c3c2c2cc(C)ccc2n3C)c1,-,-,-,0,-
Oc1ccc(Cl)cc1CNCc1ccc(F)cc1,0,0,0,0,0
O=C(COc1ccc(Br)cc1)Nc1ccc2c(c1)C(=O)NC2=O,0,0,0,0,33
COc1ccccc1-c1noc(CSc2nnc(Cc3ccccc3)n2-c2ccc(C)c(C)c2)n1,-,0,-,0,-
COc1ccccc1N1CCN(C2CCN(C3CCC(c4ccccc4)CC3)CC2)CC1 (stereo not given),-,0,-,0,45
CCCN1CCN(C(=O)Nc2cccc(C(F)(F)F)c2)CC1,0,0,0,0,51.6
Cc1ccc(CN2CCCn3nc(C(=O)NCc4ccc(OC(C)C)cc4)cc3C2=O)cc1,-,0,-,0,-
COc1ccc(NCc2cc3cc4c(cc3n(CC(=O)Nc3ccc(C)c(C)c3)c2=O)OCO4)cc1,-,0,-,0,-
COc1ccc(C(CNC(=O)c2cccc(S(=O)(=O)Nc3ccccc3OC)c2)N2CCCC2)cc1 (stereo not given),0,0,0,0,0
SMILES,D2 PAM-1,D2 PAM-2,D2 ag-1,D2 ag-2,D2 antag
O=C(Nc1cccc(F)c1)Nc1c[nH]c(=O)[nH]c1=O,0,0,0,0,0
O=[N+]([O-])c1cccc(-c2ccc(C(=S)N3CCOCC3)o2)c1,0,0,0,0,61
O=C(CCC(=O)Nc1ccc(F)cc1)N/N=C/c1ccccc1O,0,0,0,0,33.5
COCCn1c(=S)[nH]c2cc(C(=O)NCCCN3CCOCC3)ccc2c1=O,0,0,0,0,0
Cc1cc2oc(C(=O)Nc3nonc3C)c(C)c2cc1Cl,0,34,0,0,0
Cc1ccc2nc(SCC(=O)NCC3CCCO3)c(C#N)cc2c1 (stereo not given),0,0,0,0,40.7
C=CCn1c(SCC(=O)Nc2ccc(O)cc2)nc2sc(CC)cc2c1=O,0,0,0,0,31.1
O=C(COc1ccc(Cl)cc1)Nc1ccc2[nH]ncc2c1,0,0,0,0,34.1
Cc1ccc(-n2nnc3c(SCC(=O)NCC4CCCO4)ncnc32)cc1 (stereo not given),0,-,0,0,46.4
CCC(=O)Nc1cccc(-c2csc(-c3ccccc3)n2)c1,0,0,0,0,37.7
COc1ccccc1N1CCN(CC(O)COc2cccc3ccccc23)CC1 (stereo not given),0,0,0,0,86.3
CCOc1ccc(S(=O)(=O)Nc2cccc(C(=O)N3CCN(c4ccccc4O)CC3)c2)cc1,0,0,0,0,0
CN(CC(=O)Nc1cccc(S(=O)(=O)N(C)C)c1)Cc1ccccc1,0,0,0,0,33
CCOCCCNC(=O)c1ccc(CN2CCc3ccccc3C2)cc1,0,-,0,-,-
O=C(COC(=O)/C=C/c1cccc(F)c1)NC1CC1,0,-,0,-,-
COc1cccc(NC(=O)CSc2nc3c(c(-c4ccco4)c2C#N)CCCC3)c1,0,42,0,0,0
Cc1cc(C)cc(NC(=O)NCC(O)COc2ccc([N+](=O)[O-])cc2)c1 (stereo not given),0,0,0,0,38
CCN1CCN(C(c2cccc(OC)c2)c2c(O)cc(C)n(Cc3ccco3)c2=O)CC1 (stereo not given),-,0,-,0,-
Cc1onc(-c2ccccc2Cl)c1C(=O)Oc1cc(F)cc(F)c1,-,0,-,0,-
CCc1c(C)sc2c1CCN(C(=O)Nc1cc(C)ccc1OC)C2c1ccc(F)cc1 (stereo not given),-,0,-,0,-
O=C1N=c2ccccc2=C1c1sc(=S)n(CC2CCCO2)c1O (stereo not given),108,0,0,0,0
Cn1c(SCC(=O)NCCNC(=O)CSc2nnc(C(F)(F)F)n2C)nnc1C(F)(F)F,0,0,0,0,33
O=C(Nc1ccc(OC(F)(F)F)cc1)c1ccc2nc[nH]c2c1,0,0,0,0,61.7
O=C(O)c1ccccc1SCC(=O)N1CCCCC1,0,0,0,0,0
O=C(CCC(=O)c1ccc(F)cc1)Nc1cc(Cl)cc(Cl)c1,0,0,0,0,39
SMILES,D2 PAM-1,D2 PAM-2,D2 ag-1,D2 ag-2,D2 antag
CCOC(=O)c1cc(C)n(CC2CCC(C(=O)Nc3cc(OC)cc(OC)c3)CC2)c1C (stereo not given),-,0,-,0,-
O=C(NC1CCN(Cc2ccccc2)CC1)c1c(Cl)cccc1Cl,0,0,0,0,0
Cc1cc(C)nc(N/N=C/C2=C(N3CCOCC3)C(=C\c3ccc(Cl)cc3)/CC2)n1,0,0,0,0,0
Cc1cc(C)c(NC(=O)CSc2nc(=O)[nH]c3c2CCCC3)c(C)c1,-,0,-,0,-
Cc1ccc(C(=O)Nc2ccccc2C(=O)OCc2cc(=O)n3nc(C4CC4)sc3n2)cc1,-,0,-,0,-
CC(NC(=O)Nc1ccc(O)cc1)(C(F)(F)F)C(F)(F)F,117.8,0,0,0,0
COc1cccc(CNC(=O)CCc2c(C)c3cc4c(C)coc4cc3oc2=O)c1,-,0,-,0,-
CCOC(=O)C1(CC2CC2)CCN(Cc2cn[nH]c2-c2cccc(F)c2)CC1,0,0,0,0,0
c1ccc(-c2cnn3c(-c4ccccc4)c(-c4ccccc4)nc3n2)cc1,0,0,0,137,39
O=C(Nc1ccc(CN2CCOCC2)cc1)c1ccc(-c2cccc([N+](=O)[O-])c2)o1,0,0,0,0,0

# Bioassay records as filed in PubChem.
